Values joined by “and” are separate entries in the source; they are usually repeats but may differ in a detail not shown here. Equal entries are not always repeated. Unmarked numbers belong to inactive results.
System: HCC1569
Experiment: H1.0 immunofluorescence intensity relative to DMSO (% of DMSO); higher = stronger H1.0 induction, active = 140 or more
Settings: concentration: 10 µM; 24 h
In short: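 Cell number or H1.0 nuclear intensity appears as percent of the plate control, based on the median of replicates. Measurements came from HCC1569 and TDF cells exposed in triplicate to compounds at 10 µM for 24 h at 37 °C, then imaged in six fields per well at ×10. Positional effects were smoothed out of HCC1569 values.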
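Also: TDF is a line of transformed human dermal fibroblasts of mesenchymal origin.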

Compound | H1.0 immunofluorescence intensity
COc1ccc2cc(OCC3(C(=O)O)CN(C(=O)c4ccc(F)cc4)C3)ccc2c1 | 95.8
CN1CCCC1c1cccnc1.Cc1ccc(C(=O)OC(C(=O)O)C(OC(=O)c2ccc(C)cc2)C(=O)O)cc1 (stereo not drawn) [(+)-Nicotine (+)-di-p-toluoyl tartrate] | 99.5
CCCC(=O)NCCc1c2n(c3ccc(OC)cc13)Cc1ccccc1-2 | 108
Nc1nc(Cl)nc2c1ncn2C1OC(CO)C(O)C1F (stereo not given) [Clofarabine] | 93.5
Clc1ccc(CCC(Cn2ccnc2)Sc2c(Cl)cccc2Cl)cc1.O=[N+]([O-])O (stereo not given) [Butoconazole nitrate] | 115
Cl.O=C(O)C1=CCNCC1 [Isoguvacine hydrochloride] | 98.2
CC(=O)NC1C(N=C(N)N)C=C(C(=O)O)OC1C(O)C(O)CO (stereo not given) | 99
CC1CC2C3CCC4=CC(=O)C=CC4(C)C3(F)C(O)CC2(C)C1(O)C(=O)CO (stereo not given) [Betamethasone] | 99.5
COc1cc(-c2oc3cc(O)cc(O)c3c(=O)c2OC2OC(CO)C(O)C(O)C2O)ccc1O (stereo not given) [Isorhamnetine-3-glucoside] | 85.8
O=c1cc(-c2ccc(O)cc2)oc2cc(O)cc(O)c12 [Apigenin] | 99.9
NC(=O)N1C(=O)/C(=C(\O)c2cccs2)c2cc(Cl)ccc21 | 106
COC1CC2CCC(C)C(O)(O2)C(=O)C(=O)N2CCCCC2C(=O)OC(C(C)CC2CCC(O)C(OC)C2)CC(=O)C(C)C=C(C)C(O)C(OC)C(=O)C(C)CC(C)C=CC=CC=C1C (stereo not given) [Rapamycin] | 108
C#CC1(O)CCC2C3CCC4=CC(=O)CCC4C3CCC21CC (stereo not given) [Levonorgestrel] | 98.5
CC(=O)OC1C(C)OC(Oc2c(-c3ccc(O)cc3)oc3cc(O)cc(O)c3c2=O)C(O)C1OC(C)=O (stereo not given) [RSK Inhibitor, SL0101] | 107
COc1cc2c(cc1OC)-c1cc(=Nc3c(C)cc(C)cc3C)n(C)c(=O)n1CC2.Cl [Trequinsin hydrochloride] | 101
Nc1nc(Nc2ccc(S(N)(=O)=O)cc2)nn1C(=S)Nc1c(F)cccc1F [Cdk1/2 Inhibitor III] | 128
O=C1CC(c2ccc(O)c(O)c2)Oc2c1ccc(OC1OC(CO)C(O)C(O)C1O)c2O (stereo not given) [Flavanomarein] | 99.9
Cl.O=C(O)C1=CCCNC1 [Guvacine hydrochloride] | 91.1
Cc1cc(NC(=O)CS(=O)(=O)c2cn(Cc3cc(Br)ccc3F)c3ccccc23)no1 | 151 (active)
CC(C)Cc1ccc(C(C)C(=O)NO)cc1 (stereo not given) [Ibuproxam] | 95.2

Compound | H1.0 immunofluorescence intensity
CC(=O)OC1(C(C)=O)CCC2C3CC(C)C4=CC(=O)CCC4(C)C3CCC21C (stereo not given) [Medroxyprogesterone 17-Acetate] | 89.3
Cc1ccc(NC(=O)c2ccc(CN3CCN(C)CC3)cc2)cc1Nc1nccc(-c2cccnc2)n1 [Imatinib] | 103
CCCc1cc(C(N)=S)ccn1 [Prothionamide] | 103
CCCCCCCCc1ccc(CCC(N)(CO)CO)cc1.Cl | 173 (active)
Cc1ccc(NC(=O)c2ccc(CN3CCN(C)CC3)cc2)cc1Nc1nc(-c2cccnc2)cs1 [Masatinib(AB1010)] | 141 (active)
CN(C)c1ccc(C=C2C(=O)Nc3ccccc32)cc1 | 114 and 102 and 125
CC1COc2c(N3CCN(C)CC3)c(F)cc3c(=O)c(C(=O)O)cn1c23 (stereo not given) [Ofloxacin] | 96.5
CCCCC=CCCCCCCCC(=O)O [9(E)-Tetradecenoic acid] | 98
CN=C(NC#N)NCCSCc1nc[nH]c1C [Cimetidine] | 92.1
CC(C(=O)O)c1ccc(CC2CCCC2=O)cc1 (stereo not given) [loxoprofen] | 92.6
CCC(C)C(=O)OC1CC(O)C=C2C=CC(C)C(CCC3CC(O)CC(=O)O3)C21 (stereo not given) [Pravastatin Lactone] | 110
CCN(CC)C(=S)SSC(=S)N(CC)CC [Disulfiram] | 116
COc1ccc(S(=O)(=O)Nc2cc(Cl)cc(Cl)c2OC)cc1N1CCNCC1.Cl | 99.9
CC(=O)OC1CC2(C)C(CC(O)C3C4(C)CCC(O)C(C)C4CCC32C)C1=C(CCC=C(C)C)C(=O)[O-].[Na+] (stereo not given) [Fusidic acid sodium] | 83.5
O=C([O-])C=CC(O)c1ccc(Cl)cc1.[Na+] (stereo not given) | 92.9
O=C(c1cc(O)c(O)c([N+](=O)[O-])c1)c1ccccc1F | 99.2
Cc1cn(C2CC(N=[N+]=[N-])C(CO)O2)c(=O)[nH]c1=O (stereo not given) [3'-Azido-3'-deoxythymidine] | 97.8
COc1cc2nc(N3CCN(C(=O)C4COc5ccccc5O4)CC3)nc(N)c2cc1OC (stereo not given) [Doxazosin] | 113
OCC1OC(n2cnc3c(NCCc4ccccc4)ncnc32)C(O)C1O (stereo not given) [N6-2-Phenylethyladenosine] | 101
CCCC(=O)NCCc1c2n(c3ccc(OC)cc13)CCCc1ccccc1-2 | 100

From the supplement of paper PMC7156485
